mTORC1 inh: Acumen qHTS Assay for Inhibitors of the mTORC1 Signaling Pathway in MEF (Tsc2-/-, p53-/-) Cells: Sytravon. Tsc2-/- p53-/- MEF, phospho-rpS6 immunofluorescence/PI, 24 h. Potency, µM (titrated, usually from 38.3 µM), for inactives: at the top dose activity change, negative = inhibition, hits mostly inhibitors. actives 0.78% (n = 44,000). AID 493208, 2011;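 also: potency is read from the fitted curve at half-maximal effect; plate controls were DMSO for no effect and rapamycin for full effect; nearly all actives have a fitted effect of over 50% in size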
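Readout is phospho-S6 Alexa 488 signal normalized to PI per well, reported as % active cells with thresholds set from rapamycin (7.5 nM) and DMSO controls. Cells: Tsc2-/-, p53-/- MEFs, 24 hrs compound at 37 C; PI cell number serves as viability.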
p53null 39C kill: qHTS Screen for Compounds that Selectively Target Cancer Cells with p53 Mutations: Cytotoxicity of p53 Null Cells at the Nonpermissive Temperature | H1299 p53-null (neo) cells, 39C, ATPlite viability, 24 h | Potency, µM (top dose mostly 46.1 µM), inactives show at the top dose activity, negative = cell killing, most hits filed as cytotoxic | actives 0.97% (n = 55,000);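 also: potency is read from the fitted curve at half-maximal effect; 0% = DMSO only and -100% = full killing by 100 µM tamoxifen; nearly all actives have a fitted effect of over 50% in size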
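H1299 lung cancer cells, p53-null (H1299-neo) or expressing p53 A138V (H1299-p53A138V), were plated overnight at 37C, then exposed to compounds at up to 46 uM for 24 hr at 39C. Viability was read by ATP-based luminescence.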
PMP22 txn: Cell-based coincidence reporter assay to measure PMP22 gene transcription in S16 Pmp22-F2sN cells - Primary screen; S16 Pmp22-F2sN Schwann cells, FLuc/NLuc coincidence luminescence, 24 h; Potency, µM (series often up to 57.5 µM), for the others: at the top dose activity change, negative = inhibition, most hits filed as inhibitors; actives 2% (n = 43,000); AID 1508649, 2021; active = clear falling dose curves in both reporters; inconclusive = both reporters move, but less clearly or upward; inactive = either reporter flat; the % is the NLuc reporter signal; also: potency is read from the fitted curve at half-maximal effect; % is scaled to controls: 0 for no effect and ±100 for the full control effect
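Luminescent read-out of sequential FLuc and NLuc signals from a reporter embedded in the Pmp22 3' UTR of S16 Schwann cells, taken after 24 h compound exposure at 37C; compounds reducing both signals score as inhibitors of expression.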
SKOV3 invasion: Primary qHTS assay for Inhibitors of ovarian cancer metastasis using an organotypic tumor microenvironment (TME) model; actives 0.1% (n = 46,000); Potency, µM (titrated, usually from 45.8 µM), for the others: at the top dose activity change, negative = inhibition, usual class: inhibitors; SKOV3ip1-GFP adhesion/invasion on 3D omental model, fluorescence; AID 1963576, 2024;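 also: potency is read from the fitted curve at half-maximal effect; plate controls were DMSO wells for no effect and tomatine positive control wells for full effect; nearly all actives have a fitted effect of over 65% in size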
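Primary human omental fibroblast/mesothelial 3D culture pre-formed 48 h. SKOV3ip1-GFP cells added with compounds (0.36-46 umol/L), incubated 2 h RT/16 h 37 C, fixed; GFP cells quantified at 488/509 nm.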
p53null 32C kill: qHTS Screen for Compounds that Selectively Target Cancer Cells with p53 Mutations: Cytotoxicity of p53 Null Cells at the Permissive Temperature | H1299-neo p53 null cells, ATP luminescence, 24 h, 32C | Potency, µM (doses to about 46.1 µM), for the others: at the highest dose activity change, negative = cytotoxicity, usual class: cytotoxic | actives 0.62% (n = 55,000) | AID 903, 2007;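 also: potency is read from the fitted curve at half-maximal effect; 0% = DMSO only and -100% = full killing by 100 µM tamoxifen; nearly all actives have a fitted effect of over 55% in size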
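H1299-neo, 600 cells/well; overnight 37C; cpd up to 46 uM, 24 h at 32C; ATPlite luminescence after 20 min RT; normalized to DMSO (0%) and tamoxifen 100 uM (100% kill); Hill-fit AC50.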
S16 F2sN tox: Cell viability qHTS assay in S16 Pmp22-F2sN cells; actives 0.48% (n = 43,000); S16 Pmp22-F2sN Schwann cells (luciferase reporters placed in the Pmp22 gene) viability, CellTiter-Glo, 24 h; Potency, µM (highest dose often 57.5 µM), without a hit: at the highest dose activity change, negative = cytotoxicity, most hits filed as cytotoxic; AID 1508642, 2021; also: potency is read from the fitted curve at half-maximal effect; % is scaled to controls: 0 for no effect and ±100 for the full control effect; nearly all actives have a fitted effect of over 65% in size
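CellTiter-Glo counter-screen, qHTS, 1536-well. Cells: S16(c9) Pmp22-F2sN, 500-1,000/well in DMEM + 10% FBS. Cpd 23 nL pin transfer, 24 h, 37C/5% CO2. Read: luminescence, CCD imager.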
NLuc sat counter: Biochemical NLuc saturation counterscreen for small molecule modulators of PMP22 gene expression - Nano-Glo assay; Secreted NLuc enzyme (filtered S16 cell medium), Nano-Glo luminescence; Potency, µM (highest dose often 57.5 µM), without a hit: top-dose activity change, negative = inhibition, usual class: inhibitors; actives 4% (n = 690); shares compounds with PMP22 txn; also: potency is read from the fitted curve at half-maximal effect; % is scaled to controls: 0 for no effect and ±100 for the full control effect
NLuc Km counter: Biochemical coelenterazine-based NLuc counterscreen for small molecule modulators of PMP22 gene expression - Km assay. AID 1508639, 2021. actives 5% (n = 690). Potency, µM (doses to about 57.5 µM), inactives show at the top dose activity change, negative = inhibition, actives largely listed as inhibitors. shares compounds with PMP22 txn. secreted NLuc enzyme, coelenterazine luminescence, Km conditions; also: potency is read from the fitted curve at half-maximal effect; % is scaled to controls: 0 for no effect and ±100 for the full control effect
FLuc counter: Biochemical FLuc counterscreen for small molecule modulators of PMP22 gene expression. purified P. pyralis FLuc, luminescence, 10 min. AID 1508640, 2021. shares compounds with PMP22 txn. Potency, µM (doses to about 57.5 µM), without a hit: at the top dose activity, negative = inhibition, hits mostly inhibitors. 690 tested, under 10 active; also: % of control where 0% means no effect
Target sequence (P08659 whole entry, looked up): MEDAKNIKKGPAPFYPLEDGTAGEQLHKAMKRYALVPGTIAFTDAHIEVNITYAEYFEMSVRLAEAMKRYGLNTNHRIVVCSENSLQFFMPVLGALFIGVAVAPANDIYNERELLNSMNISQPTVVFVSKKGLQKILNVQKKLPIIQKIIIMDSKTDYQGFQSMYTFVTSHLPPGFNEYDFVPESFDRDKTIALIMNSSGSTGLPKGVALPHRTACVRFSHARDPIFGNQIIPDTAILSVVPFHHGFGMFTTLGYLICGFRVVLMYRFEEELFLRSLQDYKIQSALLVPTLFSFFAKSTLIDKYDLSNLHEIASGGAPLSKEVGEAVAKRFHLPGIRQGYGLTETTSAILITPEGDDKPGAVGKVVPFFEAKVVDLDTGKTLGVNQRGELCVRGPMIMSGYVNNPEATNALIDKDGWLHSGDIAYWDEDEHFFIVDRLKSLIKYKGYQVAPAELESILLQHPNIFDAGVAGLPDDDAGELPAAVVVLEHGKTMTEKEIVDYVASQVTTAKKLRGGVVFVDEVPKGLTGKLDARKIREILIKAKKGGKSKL
S16 F2sN tox cnf: Cell viability qHTS assay in S16 Pmp22-F2sN cells - Confirmatory screen. S16 Schwann cells viability, CellTiter-Glo ATP luminescence, 24 h. actives 7% (n = 690). AID 1508641, 2021. shares compounds with PMP22 txn. Potency, µM (highest dose often 57.5 µM), for inactives: top-dose activity change, negative = viability loss, hits mostly cytotoxic; also: potency is read from the fitted curve at half-maximal effect; % is scaled to controls: 0 for no effect and ±100 for the full control effect
PMP22 txn cnf: Cell-based coincidence reporter assay to measure PMP22 gene transcription in S16 Pmp22-F2sN cells - Confirmatory screen | shares compounds with PMP22 txn | S16 Schwann cells Pmp22-F2sN, dual luciferase, 24 h | Potency, µM (top dose mostly 57.5 µM), inactives show at the highest dose activity change, negative = inhibition, most hits filed as inhibitors | actives 22% (n = 690); active = clear falling dose curves in both reporters; inconclusive = both reporters move, but less clearly or upward; inactive = either reporter flat; the % is the FLuc reporter signal; also: potency is read from the fitted curve at half-maximal effect
Active calls of the source: *; i = inactive; ? = inconclusive; nt = no result shown; [ ] = another dose, or the depositor's remark. This is a sample that favours compounds with a hit; in the whole collection about 3% have one here. Unless noted, calls follow the shape of the dose curve; as a rule, active = well fitted curve in the direction sought with a large enough effect; inconclusive = small, poorly fitted or top-dose-only effect, or another doubt; inactive = no such curve, though single readings can be large; an effect the other way counts as inactive or inconclusive.

SMILES	mTORC1 inh	p53null 39C kill	PMP22 txn	SKOV3 invasion	p53null 32C kill	S16 F2sN tox	NLuc sat counter	NLuc Km counter	FLuc counter	S16 F2sN tox cnf	PMP22 txn cnf
COc1ccc(-c2ccc(CCC(=O)O)n2-c2ccccc2C(F)(F)F)cc1	-4%	19%	?	-9%	-1%[9.22 µM]	-25%	nt	nt	nt	nt	nt
COc1ccc(CCNc2nc3c(c(=O)n(C)c(=O)n3C)n2Cc2ccc(F)cc2)cc1OC	-18%	-7%	10µM*	?	5%	?	?	?	10%	-23%	-26%
COc1ccc(S(=O)Cc2ccc(C(=O)N3CCN(c4cccc(C)c4C)CC3)o2)cc1 (stereo unspecified)	-28%	-2%	?	-5%	-3%	?	nt	nt	nt	nt	nt
COc1cccc(NC(=O)Nc2cc(-c3cn4cccnc4n3)ccc2C)c1	4%	?	?	0%	-10%	9%	nt	nt	nt	nt	nt
Cn1c(-c2cccc(Br)c2)cnc1NCc1cccc(F)c1	?	-21%	?	-1%	-24%	-11%	-11%	?	1%	-21%	-27%
COc1ccc(-c2nc3ccc(C4=NNC(=O)CC4C)cc3[nH]2)cc1 (stereo unspecified)	nt	nt	nt	13%	nt	nt	nt	nt	nt	nt	nt
Clc1cccc(N2CCN(c3ncnc4c3nc3n4CCCCC3)CC2)c1	-21%	?	20µM*	i	-18%	-10%	?	14µM*	-3%	?	?
CCOC(=O)N1CCN([N+]([O-])=NOc2ccc([N+](=O)[O-])cc2C#N)CC1	nt	nt	nt	4%	nt	nt	nt	nt	nt	nt	nt
O=C(CSc1ncc2c(n1)-c1ccccc1N(Cc1ccc(F)cc1)S2(=O)=O)NCCc1ccccc1	3%	6%	18µM*	2%	-3%	4%	-1%	2%	7%	?	?
CC1(C)CCC[C@@]2(C)[C@@H]1CC[C@@]1(C)OC(=O)C[C@H]21	nt	nt	nt	-8%	nt	nt	nt	nt	nt	nt	nt
O=C(Cn1cc(C(=O)C2CCCCC2)c2ccccc21)Nc1ccccc1Cl	-9%	-22%	9.5µM*	8%	-9%	-22%	-5%	8%	-9%	-10%	?
CC(C)(C)OC(=O)Nc1ccc(-c2cc(C(=O)NCCCCCCC(=O)NO)no2)cc1	nt	nt	nt	2%	nt	nt	nt	nt	nt	nt	nt
O=C1COc2ccc(-c3cc(-c4ccc(F)cc4)c4c(n3)-c3ccccc3OC4)cc2N1	1%	nt	17µM*	i	nt	24%	-5%	7%	6%	?	?
COc1ccc(-n2c(SCC(=O)NCc3ccc(Cl)cc3)nc3ccsc3c2=O)cc1	-6%	0%	16µM*	i	9%	-2%	-8%	4%	-3%	7%	-28%
CC[C@@H]([C@H](C)O)n1ncn(-c2ccc(N3CCN(c4ccc(OCC5CO[C@@](Cn6cncn6)(c6ccc(F)cc6F)C5)cc4)CC3)cc2)c1=O (stereo partly specified)	nt	nt	nt	4%	nt	nt	nt	nt	nt	nt	nt
Cc1nnc(N2CCCC(C(=O)Nc3ccccc3C(F)(F)F)C2)c2nn(-c3ccccc3)c(C)c12 (stereo unspecified)	-8%	-3%	13µM*	?	-2%	28µM*	-19%	-2%	4%	?	?
CCC(=O)N1CCc2cc(Br)cc(S(=O)(=O)N3CCC(C(=O)NC(C)(C)C)CC3)c21	-1%	-24%	-34%	i	6%	17%	-17%	-3%	-12%	-2%	-6%
Cc1ccc(CNC(=O)CSc2c3c(nc4ccc(Cl)cc24)CCCC3)cc1	-11%	-12%	10µM*	i	2%	1%	-13%	?	-5%	5%	-17%
O=S(=O)(c1cccc(Cl)c1)c1nnn2c1nc(NC1CCCCCC1)c1sccc12	-12%	-1%	10µM*	5%	2%	-6%	0%	-3%	8%	6%	?
CCOC(=O)c1sc2ccccc2c1S(=O)(=O)N1CCN(c2ccccc2)CC1	-10%	6%	-10%	-2%	4%	6%	nt	nt	nt	nt	nt
Cc1cncn1CCc1nc2c3ccccc3nc(SCC(=O)Nc3ccc(F)cc3)n2n1	0%	-2%	-20%	1%	-2%	5%	nt	nt	nt	nt	nt
COC(=O)c1c(C)oc2ccc(N(C(=O)c3ccncc3)S(=O)(=O)c3c(C)cc(C)cc3C)cc12	-16%	3%	3.8µM*	-4%	16%	-12%	-8%	6%	11%	-7%	?

Screening results: PubChem BioAssay, National Center for Advancing Translational Sciences (NCATS)
